Laboratory results published in ChEMBL document CHEMBL1157539, “Thousands of chemical starting points for antimalarial lead identification” (Nature, 2010).

How the values were obtained:
Format in all cases: functional
Plasmodium falciparum [1] = assay: GSK_TCMDC: Inhibition of Plasmodium falciparum 3D7 in whole red blood cells, using parasite LDH activity as an index of growth. Test compounds present at 2uM
Plasmodium falciparum [2] = assay: GSK_TCMDC: Inhibition of Plasmodium falciparum Dd2 in whole red blood cells, using parasite LDH activity as an index of growth. Test compounds present at 2uM
HepG2 = assay: GSK_TCMDC: Percent inhibition of human HepG2 cell line. Test compounds present at 10uM.

| Structure (SMILES) | Inhibition (Plasmodium falciparum [1]) [%] | Inhibition (Plasmodium falciparum [2]) [%] | Inhibition (HepG2) [%] |
| --- | --- | --- | --- |
| CCCc1cc(N2CCC(N3CCCC3)CC2)nc(Nc2ccc(OC)cc2)n1 | 94 | 14 | 15 |
| O=C(c1cc(-c2ccco2)n[nH]1)N1CCN(S(=O)(=O)c2ccc(Br)cc2)CC1 | 95 | 90 | 1 |
| O=C(NC1CCN(Cc2ccccc2)CC1)c1cc(-c2ccncc2)c(-c2ccc(Cl)c(O)c2)o1.O=C(O)C(F)(F)F | 100 | 86 | 9 |
| Cc1cccc2nc(-c3ccc(-c4cccc(NC(=O)CCc5c[nH]cn5)c4)s3)[nH]c12 | 94 | 70 | 2 |
| CN1CCN(Cc2nc(-c3ccc4c(Nc5ccc(F)c(O)c5)ccnc4c3)cs2)CC1 | 100 | 100 | 0 |
| CC(C)(CN)c1cc(-c2ccc(Cl)c(O)c2)c(-c2ccncc2)o1.Cl | 92 | 97 | 44 |
| COc1ccc(C[C@H](N)C(=O)N[C@H]2[C@@H](O)[C@H](n3cnc4c(N(C)C)ncnc43)O[C@@H]2CO)cc1 [PUROMYCIN] | 100 | 100 | 99 |
| NC(=O)c1cc2nc(NC3CCC3)nc(Nc3cccc4[nH]ncc34)c2[nH]1.O=CO | 100 | 62 | 9 |
| CCC/C=C/c1c(CNCCCNc2cc(=O)c3ccccc3[nH]2)sc(CC)c1Br.Cl | 88 | 71 | 8 |
| COc1ccc2nccc([C@@H](O)CN3CCC(NC(=O)C(=Cc4ccc(C#N)cc4)c4ccc(-c5ccccc5)cc4)CC3)c2c1 | 100 | 84 | 5 |
| COc1ccc(O)c(C(=O)c2cc(C(=O)NCCc3ccccc3)c(=O)n(CCc3ccccc3)c2)c1 | 97 | 18 | 11 |
| COc1ccc(C(O)CNC(C)CCc2ccc(F)cc2)cc1C(F)(F)F.Cl (stereo not drawn) | 99 | 98 | 92 |
| Cc1noc(C)c1-c1ccc2c(Nc3ccc(Cl)cc3)c(C(N)=O)cnc2c1.Cl | 94 | 67 | 9 |
| CNC(=O)c1cnc(Nc2ccc(N3CCN(C)CC3)cc2)nc1Nc1cccc(OC(C)C)c1.O=C(O)C(F)(F)F | 100 | 100 | 16 |
| Cc1cccc2nc(-c3ccc(-c4cccc(CNCCN5CCNCC5)c4)cc3)[nH]c12.O=C(O)C(F)(F)F | 85 | 2 | 9 |
| COc1cccc(CNCC(C)(C)c2nc(-c3ccc(Cl)c(O)c3)c(-c3ccncc3)[nH]2)c1.Cl | 100 | 98 | 74 |
| CN1CCN(c2nsc3ccc(-c4ccc(NC(=O)Nc5ccccc5)cc4)cc23)CC1.O=C(O)C(F)(F)F | 100 | 98 | 38 |
| O=C(/C=C/c1ccccc1Cl)Nc1ccc(Br)c(OCCN2CCN(CCN3CCCC3)CC2)c1.O=C(O)C(=O)O | 99 | 89 | 26 |
| COc1ccc(NC(=O)Nc2cccc(-c3ccc(-c4nc5cccc(C)c5[nH]4)s3)c2)cc1 | 100 | 32 | 23 |
| COc1ccc(S(=O)(=O)NCC2CCCN(CCCCCNC(=O)/C=C/c3ccc(Cl)c(Cl)c3)C2)cc1 (stereo not drawn) | 81 | 1 | 53 |
| CC(C)(O)CC(C)(C)c1cc(Cl)ccc1O | 96 | 1 | 5 |

| Structure (SMILES) | Inhibition (Plasmodium falciparum [1]) [%] | Inhibition (Plasmodium falciparum [2]) [%] | Inhibition (HepG2) [%] |
| --- | --- | --- | --- |
| CN(CC1CCC(NC(=O)/C=C/c2ccc(Cl)c(Cl)c2)CC1)C1CCC(c2c[nH]c3ccccc23)CC1 (stereo not drawn) | 99 | 53 | 53 |
| CCNc1cc(C(=O)N[C@@H](Cc2ccccc2)[C@H](O)CNCc2cc(OC)cc(OC)c2)cc(N2CCCC2=O)c1.Cl | 100 | 75 | 0 |
| O=C(Nc1nccs1)c1cn(-c2ccccc2)nc1-c1ccc(Cl)s1 | 96 | 18 | 9 |
| CCCNC(=O)Nc1ccc(N(C)c2ccnc(NC3CC3)n2)cc1 | 100 | 88 | 28 |
| CN1CCN(c2ccnc3ccc(NC(=O)Nc4ccc5c(c4)CCCC5=O)cc23)CC1 | 100 | 90 | 8 |
| COc1ccc2nccc([C@@H](O)CN3CCC(NCc4ccc5scnc5c4)CC3)c2c1.O=C(O)C(=O)O | 100 | 93 | 17 |
| CCc1c(CCNCCCCCCNC(C)Cc2ccc3c(c2CC)OCO3)ccc(OC)c1OC.Cl (stereo not drawn) | 100 | 64 | 100 |
| CN(C)CCOc1cccc(NC(=O)Nc2ccc(-c3ccccc3)cc2)c1.O=C(O)C(F)(F)F | 90 | 16 | 11 |
| Cc1nnsc1C(=O)Nc1ccc(-c2cccc(-c3nc4cc(C(F)(F)F)ccc4[nH]3)c2)cc1 | 97 | 36 | 69 |
| Cc1cc(Nc2ccc(C)c(C)c2)n2nc(C)nc2n1 | 95 | 45 | 10 |
| CC1CCc2c(C(=O)Nc3c(F)cc(F)cc3Br)csc2C1 (stereo not drawn) | 96 | 59 | 0 |
| O=C(C=Cc1ccccc1)Nc1ccc(C#CC=Cc2ccc(NC(=O)C=Cc3ccccc3)cc2)cc1 | 100 | 3 | 26 |
| COc1cc(C=NNc2ccnc3cc(Cl)ccc23)ccc1O | 100 | 100 | 15 |
| CC(C)c1cc2c(cc1O)C(Cc1ccccc1Cl)N(C)CC2.Cl (stereo not drawn) | 97 | 33 | 0 |
| CCOC(=O)c1ccc2[nH]c(-c3ccc(C(=O)NCc4ccc(C(C)(C)C)cc4)cc3)nc2c1 | 94 | 34 | 0 |
| O=C(NCc1ccc(Cl)c(Cl)c1)[C@H]1CNCCN1C(=O)c1ccccc1.O=C(O)C(F)(F)F | 97 | 4 | 0 |
| COc1ccc(CSC2CCCCC23NC(=S)NC3=S)cc1 (stereo not drawn) | 97 | 0 | 0 |
| CC(C)c1ccc(NC(=O)c2ccc(CN3CCCN(Cc4cccc(O)c4)CC3)cc2)cc1.O=C(O)C(F)(F)F | 100 | 58 | 51 |
| CN(C)CCCNc1ccnc2cc(Cl)ccc12 | 100 | 100 | 10 |
| CC(C)(C)OC(=O)N(Cc1cc(-n2nnnc2C(F)(F)F)ccc1O)[C@H]1CCCN(C(=O)OC(C)(C)C)[C@H]1c1ccccc1 | 98 | 66 | 14 |
| CCc1c(C)nc(-n2nc(C)cc2NC(=O)C2c3ccccc3Oc3ccccc32)[nH]c1=O | 89 | 80 | 37 |

| Structure (SMILES) | Inhibition (Plasmodium falciparum [1]) [%] | Inhibition (Plasmodium falciparum [2]) [%] | Inhibition (HepG2) [%] |
| --- | --- | --- | --- |
| N#Cc1cccc(C(=O)Nc2cccc(-c3ccc(CN4CCC(O)CC4)cc3)c2)c1.O=C(O)C(F)(F)F | 86 | 2 | 15 |
| Br.CC1(C)NC(N)=NC(=N)N1OCCCOc1ccc([N+](=O)[O-])cc1 | 94 | 80 | 68 |
| CCOc1cc(NC(=O)Nc2ccnc3ccccc23)cc(OC)c1.Cl | 98 | 73 | 0 |
| O=C(/C=C/c1ccc(Cl)c(Cl)c1)NCCC(CN1CCC(c2c[nH]c3ccccc23)CC1)c1ccccc1 (stereo not drawn) | 100 | 42 | 84 |
| CC(=O)Nc1cccc(/C=C/C(=O)N2CCC(N3CCCCC3)CC2)c1 | 96 | 0 | 1 |
| CC(C)=CC1C(C(=O)n2c(=N)[nH]c3ccccc32)C1(C)C (stereo not drawn) | 99 | 3 | 16 |
| COc1ccc(-c2nc3c(N)nc(N)nc3nc2C(C)C)cc1 | 96 | 0 | 71 |
| CC(c1cccc(S(=O)(=O)NCc2ccc(Cl)cc2Cl)c1)N1CCC(N2CCCCC2)CC1 (stereo not drawn) | 100 | 40 | 36 |
| COc1ccc(NC(=O)[C@H](Cc2ccccc2)Nc2cc(C)nc(Nc3ccccc3)n2)cc1.O=C(O)C(F)(F)F | 100 | 92 | 0 |
| CS(=O)(=O)CCNC(=O)c1ccc(-c2cc3c(Nc4ccc5c(cnn5Cc5ccccc5)c4)ncnc3cn2)o1.Cl | 97 | 46 | 6 |
| CS(=O)(=O)CCNc1cc(N2CCc3ncnc(Nc4ccc(OCc5cccc(F)c5)c(Cl)c4)c3C2)ncn1 | 96 | 50 | 0 |
| N=C(/N=C(/NCCCCCCN/C(=N/C(=N)NCc1ccc(Cl)c(Cl)c1)N1CCCCC1)N1CCCCC1)NCc1ccc(Cl)c(Cl)c1 | 100 | 99 | 6 |
| O=C(Nc1cccc(-c2cccc(-c3nc4ccccc4[nH]3)c2)c1)c1ccoc1 | 85 | 36 | 19 |
| COc1ccc(CNCCc2cccs2)cc1-c1ccc(OC)c(S(=O)(=O)NCCN2CCCC2)c1.O=C(O)C(F)(F)F | 96 | 19 | 16 |
| COCCOc1ccc(Nc2nccc(-c3c(-c4cccc(NC(=O)c5c(F)cccc5F)c4)nn4ccccc34)n2)cc1Cl | 99 | 97 | 53 |
| O=C(NC1CCN(c2ccnc(Nc3ccc(F)cc3)n2)C1)c1cc2ccccc2s1 (stereo not drawn) | 99 | 80 | 6 |
| O=C(c1ccc(F)cc1)N1CCOC(CCN2CCC(c3ccccc3)CC2)(c2ccc(Cl)c(Cl)c2)C1 (stereo not drawn) | 88 | 84 | 29 |
| O=C(O)C(F)(F)F.c1ccc(CN2CCC(NCc3ccccc3-c3cccc(CNCc4ccc5c(c4)OCO5)c3)CC2)cc1 | 100 | 69 | 37 |
| CC1CN(CC(O)Cn2c3ccc(Br)cc3c3cc(Br)ccc32)CC(C)O1 (stereo not drawn) | 100 | 100 | 0 |
